The values below come from PubChem BioAssay.

Assay [1] in a line: small molecules captured by biotinylated probe aFSTL3 – biochemical, small-molecule microarray, fluorescence 635/667, stem cell growth factor project, primary screen (AID 1064).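 Also: measures binding of the biotinylated anti-FSTL3 antibody to printed compounds.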 The settings on record: higher = more signal.
The nature of assay [2]: binders from COS7 lysate, DM2A8 probe, primary screen, torsin A project, cell lysate, small-molecule microarray, fluorescence 635/667 (AID 1065). As to conditions: higher = more signal, COS7 lysate expressing mutant human TOR1A.
Assay [3] can be described thus: small molecules captured by biotinylated probe aFGF2 – biochemical, small-molecule microarray, fluorescence 635/667, stem cell growth factor project, primary screen (AID 1067).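 Also: measures binding of biotinylated aFGF2 protein to printed compounds on slides; z-score merges feature fluorescence and signal-to-noise across triplicate slides.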 The settings on record: higher = more signal.
Assay [4] is described as follows: small molecules captured by biotinylated probe aFGF10 – biochemical, small-molecule microarray, fluorescence 635/667, stem cell growth factor project, primary screen (AID 1071).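 Also: score merges 667 nm spot intensity and signal to noise from triplicate slides.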 The settings on record: higher = more signal.
The target of assay [5] is Neurogenic locus notch homolog protein 2 (Homo sapiens) (UniProt Q04721). Kind of assay: small molecules binding Notch2 protein – biochemical, small-molecule microarray, 635 nm fluorescence, stem cell growth factors, primary screen (AID 1073). As to conditions: higher = more signal.
Sequence of Neurogenic locus notch homolog protein 2 (Homo sapiens) (Q04721 whole entry, looked up, canonical isoform): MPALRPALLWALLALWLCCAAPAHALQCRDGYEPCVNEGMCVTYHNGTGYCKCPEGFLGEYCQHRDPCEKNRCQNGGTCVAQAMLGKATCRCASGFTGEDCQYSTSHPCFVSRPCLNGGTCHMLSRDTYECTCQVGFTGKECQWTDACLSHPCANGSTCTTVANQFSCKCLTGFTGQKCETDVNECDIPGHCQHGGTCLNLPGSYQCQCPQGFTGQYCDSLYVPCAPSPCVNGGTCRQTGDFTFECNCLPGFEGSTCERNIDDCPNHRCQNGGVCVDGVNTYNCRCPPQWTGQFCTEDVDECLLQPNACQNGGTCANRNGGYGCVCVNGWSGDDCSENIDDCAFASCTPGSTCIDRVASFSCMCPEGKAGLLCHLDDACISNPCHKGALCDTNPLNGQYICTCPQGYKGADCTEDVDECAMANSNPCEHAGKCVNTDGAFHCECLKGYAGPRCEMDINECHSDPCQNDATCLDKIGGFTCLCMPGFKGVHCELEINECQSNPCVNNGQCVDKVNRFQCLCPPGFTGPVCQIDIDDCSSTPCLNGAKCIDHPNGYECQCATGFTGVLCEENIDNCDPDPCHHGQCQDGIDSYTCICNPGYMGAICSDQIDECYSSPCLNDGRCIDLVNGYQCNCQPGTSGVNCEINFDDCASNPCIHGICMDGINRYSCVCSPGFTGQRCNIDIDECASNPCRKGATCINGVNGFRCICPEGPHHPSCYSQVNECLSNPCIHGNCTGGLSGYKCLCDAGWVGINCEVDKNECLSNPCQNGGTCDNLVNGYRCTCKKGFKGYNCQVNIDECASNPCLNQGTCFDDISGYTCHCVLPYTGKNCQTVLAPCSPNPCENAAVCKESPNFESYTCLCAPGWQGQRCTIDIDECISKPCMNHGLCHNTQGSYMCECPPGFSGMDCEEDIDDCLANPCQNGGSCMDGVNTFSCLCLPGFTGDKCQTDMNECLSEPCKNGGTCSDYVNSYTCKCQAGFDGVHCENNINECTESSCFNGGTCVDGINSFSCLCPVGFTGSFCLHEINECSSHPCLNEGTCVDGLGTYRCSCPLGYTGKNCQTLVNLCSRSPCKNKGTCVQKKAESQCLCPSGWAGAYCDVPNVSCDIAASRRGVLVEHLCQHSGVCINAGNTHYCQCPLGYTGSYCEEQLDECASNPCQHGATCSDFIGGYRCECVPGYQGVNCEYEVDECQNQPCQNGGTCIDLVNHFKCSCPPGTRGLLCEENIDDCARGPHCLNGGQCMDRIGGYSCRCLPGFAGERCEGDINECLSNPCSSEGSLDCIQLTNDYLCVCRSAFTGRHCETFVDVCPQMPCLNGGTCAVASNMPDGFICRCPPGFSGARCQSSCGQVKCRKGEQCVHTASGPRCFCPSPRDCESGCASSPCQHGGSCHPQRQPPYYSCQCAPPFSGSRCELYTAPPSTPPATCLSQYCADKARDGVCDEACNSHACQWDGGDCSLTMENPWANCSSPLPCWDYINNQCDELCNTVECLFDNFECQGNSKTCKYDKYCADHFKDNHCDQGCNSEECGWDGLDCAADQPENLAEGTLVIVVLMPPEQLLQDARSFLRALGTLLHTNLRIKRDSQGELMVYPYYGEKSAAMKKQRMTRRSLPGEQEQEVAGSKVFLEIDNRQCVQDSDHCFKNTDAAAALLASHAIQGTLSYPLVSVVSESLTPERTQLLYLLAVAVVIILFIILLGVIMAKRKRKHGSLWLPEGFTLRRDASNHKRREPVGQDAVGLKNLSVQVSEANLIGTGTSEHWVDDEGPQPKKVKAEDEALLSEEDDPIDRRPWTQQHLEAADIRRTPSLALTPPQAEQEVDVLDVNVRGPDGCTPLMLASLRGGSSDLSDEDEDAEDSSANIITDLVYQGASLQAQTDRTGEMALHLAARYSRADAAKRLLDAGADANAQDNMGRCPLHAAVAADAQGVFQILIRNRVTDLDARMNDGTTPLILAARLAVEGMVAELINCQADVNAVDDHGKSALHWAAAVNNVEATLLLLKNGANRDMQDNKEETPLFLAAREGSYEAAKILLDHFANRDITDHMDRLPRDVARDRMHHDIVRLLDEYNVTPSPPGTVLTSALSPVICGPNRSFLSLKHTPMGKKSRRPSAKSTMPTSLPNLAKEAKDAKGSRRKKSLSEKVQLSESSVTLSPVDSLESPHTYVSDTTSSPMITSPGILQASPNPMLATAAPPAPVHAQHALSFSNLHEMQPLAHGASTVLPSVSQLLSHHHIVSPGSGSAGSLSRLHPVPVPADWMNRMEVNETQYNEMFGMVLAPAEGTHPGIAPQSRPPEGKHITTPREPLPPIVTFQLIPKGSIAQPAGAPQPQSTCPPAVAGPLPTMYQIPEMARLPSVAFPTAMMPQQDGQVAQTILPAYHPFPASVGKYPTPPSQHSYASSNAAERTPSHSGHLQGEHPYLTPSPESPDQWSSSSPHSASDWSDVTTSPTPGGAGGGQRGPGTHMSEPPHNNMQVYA
For assay [6], the target named is Pro-neuregulin-1, membrane-bound isoform (Homo sapiens) (UniProt Q02297). Kind of assay: small molecules binding neuregulin-1 protein – biochemical, small-molecule microarray, fluorescence 635/667, psychiatric disease protein project, primary screen (AID 1075).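 Also: score combines 667 nm spot fluorescence with signal to noise.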 The settings on record: NRG1 binding, 635 nm fluorescence, higher = more signal.
Sequence of Pro-neuregulin-1, membrane-bound isoform (Homo sapiens) (Q02297 whole entry, looked up, the tested form may be a part, canonical isoform): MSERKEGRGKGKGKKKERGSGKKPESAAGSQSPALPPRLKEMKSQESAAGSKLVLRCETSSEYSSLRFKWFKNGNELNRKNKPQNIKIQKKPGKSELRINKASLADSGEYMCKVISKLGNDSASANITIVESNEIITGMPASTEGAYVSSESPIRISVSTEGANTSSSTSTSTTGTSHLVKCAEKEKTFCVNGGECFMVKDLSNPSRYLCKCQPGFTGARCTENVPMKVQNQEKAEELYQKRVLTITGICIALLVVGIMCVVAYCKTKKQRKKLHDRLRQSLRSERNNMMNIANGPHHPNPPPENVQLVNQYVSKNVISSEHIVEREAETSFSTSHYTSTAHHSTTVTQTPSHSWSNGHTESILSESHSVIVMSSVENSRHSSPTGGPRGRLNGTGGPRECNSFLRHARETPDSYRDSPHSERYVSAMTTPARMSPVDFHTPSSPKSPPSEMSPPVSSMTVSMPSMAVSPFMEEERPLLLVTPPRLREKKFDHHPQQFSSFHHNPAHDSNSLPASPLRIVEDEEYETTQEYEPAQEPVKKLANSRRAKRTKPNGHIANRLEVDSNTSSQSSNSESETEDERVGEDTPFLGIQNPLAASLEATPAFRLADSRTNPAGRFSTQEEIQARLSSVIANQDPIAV
Assay [7] relates to Neuregulin-1 EGF-like domain. Kind of assay: small molecules binding NRG1 EGF domain – biochemical, small-molecule microarray, 635 nm fluorescence, primary screen (AID 1081).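 Also: binding of the protein to compounds printed on small-molecule microarray slides.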 As to conditions: higher = more signal.
Assay [8] is described as follows: FRG1 expression reporter modulators in myotubes – cell-based, C2C12 myotubes, firefly/Renilla luciferase, luminescence, FRG1 inhibition for FSHD, primary screen (AID 1084). The settings on record: FRG1 promoter luciferase, higher = more signal, called active from +8 up or from −8 down.
Assay [9] can be described thus: small molecules captured by biotinylated probe aFST – biochemical, small-molecule microarray, fluorescence 635/667, stem cell growth factor project, primary screen (AID 1086).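 Also: score merges 667 nm fluorescence with signal-to-noise of each printed compound spot.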 As to conditions: higher = more signal.
Assay [10] is described as follows: binders of probe aHhip on microarray, primary screen, stem cell growth factor project, biochemical, small-molecule microarray, fluorescence 635/667 (AID 1087).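 Also: score merges spot fluorescence at 667nm with spot signal to noise ratio.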 As to conditions: higher = more signal.

Activity calls are given as the source filed them.

Consider `COC(=O)[C@@]1(Cc2ccccc2)[C@H]2c3cc(C(=O)N4CCCC4)n(Cc4cccc5ccccc45)c3C[C@H]2CN1C(=O)c1ccccc1`, for which the composite z-score in assay [1] amounted to 1.79; in assay [2] it was 0.0848; in assay [3], 0.705; in assay [4], 0.913; in assay [5], 1.63; in [6], 1.49. Moreover, the composite z-score was 1.21 in assay [7], 2.03 in [9] and 0.869 in [10]. Also, the z-score in assay [8] is -0.165 (inactive).

For `COCCOC(=O)N1C(=O)[C@@]2(c3ccccc31)[C@H](c1ccc(O)cc1)N1[C@H](c3ccccc3)[C@H](c3ccccc3)OC(=O)[C@H]1[C@@H]2C(=O)NC[C@H](O)c1ccccc1`, the composite z-score is 0.0147 in [1]; 0.702 in assay [2]; -0.0702 in assay [3]; 0.157 in assay [4]; 0.187 in assay [5]; 1.8 in assay [6]. In addition, the composite z-score in assay [7] was found to be 1.26; in [9] it was 0.118; in assay [10] it was 0.0093. In [8], the z-score is -0.567 (inactive).

In the case of `CN1C(=O)C2C=CC(C(O)C3=C[C@H]4C[C@@H](C3)C4(C)C)N(Nc3ccccc3)C2C1=O` (stereo not given in full), the composite z-score in [1] was 1.23; in assay [2] it was 0.329; in assay [3], -0.0454; in assay [4], 0.677; in assay [5], 1.49; in [6], 0.986. The composite z-score in [7] turned out to be 1.02; in assay [9] it was 1.23; in [10], 0.064. Further, the z-score in assay [8] is 0.175 (inactive).

On to `C=C(CCCC)C(=O)CC[C@H](OC(=O)c1cccnc1)c1ccccc1OCCO`, for which the composite z-score in [1] is 0.453; in assay [2] it was 0.657; in assay [3], -0.0573; in assay [4], 0.726; in [5], -0.261; in assay [6], -0.113. In addition, the figures for the composite z-score in assay [7], in assay [9] and in [10] were 0.22, 0.0241 and 0.0505, respectively. In addition, the z-score in assay [8] was 1.28 (inactive).

In the case of `C=CCOC(=O)[C@H]1[C@@H]2C(=O)O[C@@H](c3ccccc3)[C@@H](c3ccccc3)N2[C@@H](c2ccc(OCCOC(=O)[C@@H]3C[C@@H]4C(=O)N[C@@H](CCCCN(C)C)C(=O)N4[C@@H]3c3ccc(O)cc3)cc2)[C@]12C(=O)Nc1ccc(I)cc12`, the composite z-score was -0.617 in [1]; 1.04 in assay [2]; -0.0468 in assay [3]; 0.589 in assay [4]; 0.766 in assay [5]; 1.27 in [6]. Also, the composite z-score in assay [7] was 1.33; in assay [9], 0.429; in assay [10], -0.112. Moreover, in assay [8], the z-score is -0.694 (inactive).

On to `OC([C@@H]1CC(c2ccccc2)=NO1)[C@H]1CC(c2ccccc2)=NO1` (stereo not given in full), for which the composite z-score in assay [1] was 0.0787; in [2], -0.141; in [3], -0.0634; in [4], 0.287; in [5], 0.178; in [6] it was -0.0896. Besides, the values for the composite z-score in assay [7], in assay [9] and in assay [10] were 0.563, 0.227 and 0.0024, respectively. For the same compound, the z-score in assay [8] is 0.364 (inactive).

As for `O=C1OCC=C[C@H]2OC34C=CCN(c5ccc6ccccc6c5)C(=O)[C@H]3N(CCCCCCO)C(=O)[C@@H]4[C@@H]12` (stereo not given in full), the composite z-score is 0.787 in [1]; 1.94 in assay [2]; -0.133 in assay [3]; -0.566 in [4]; -1.15 in [5]; 0.781 in assay [6]. Besides, the composite z-score in assay [7] was 1.57; in assay [9], -0.302; in assay [10], -0.226. Besides, the z-score in [8] was 0.78 (inactive).

In the case of `COCC(=C=CC[C@H](O)c1ccccc1OCCO)C[C@H](O)c1cc(Cl)cc(Cl)c1O`, the composite z-score is -0.417 in [1]; 0.555 in assay [2]; -0.129 in assay [3]; 0.999 in [4]; 0.421 in [5]; 1.43 in assay [6]. For the same compound, the composite z-score is 1.14 in assay [7], 0.372 in assay [9] and -0.0994 in assay [10]. Further, in [8], the z-score is -3.97 (inactive).

With `CCCC[C@H]1OB(O)C[C@H]2C1=C(COc1ccccc1)C[C@H]1C(=O)N(C)C(=O)[C@H]12`, the composite z-score in assay [1] is -0.32; in assay [2], -0.353; in assay [3], -0.085; in [4], 0.121; in assay [5], 0.85; in assay [6], 0.0746. Further, the figures for the composite z-score in [7], in assay [9] and in assay [10] were 0.462, 1.2 and -0.0754, respectively. Further, the z-score in [8] was -0.153 (inactive).

Regarding `CC(C)(C)OC(=O)CC[C@@]1(C(=O)NCC(O)CO)N=C(c2ccc(OCCCO)cc2)O[C@@H]1c1ccccc1N=[N+]=[N-]` (stereo not given in full), the composite z-score turned out to be 0.119 in [1]; 1.11 in [2]; 0.0599 in assay [3]; 0.559 in assay [4]; 1.2 in [5]; 1.97 in assay [6]. Also, the composite z-score is 1.17 in assay [7], 0.552 in [9] and -0.0618 in assay [10]. For the same compound, in assay [8], the z-score was 2.43 (inactive).

Regarding `C=CCOC(=O)[C@@H]1[C@H]2C(=O)O[C@H](c3ccccc3)[C@H](c3ccccc3)N2[C@H](c2ccc(OCCOC(=O)[C@@H]3C[C@@H]4C(=O)N5CCC[C@H]5C(=O)N4[C@@H]3c3ccc(O)cc3)cc2)[C@@]12C(=O)Nc1ccc(I)cc12`, the composite z-score was -0.354 in assay [1]; -0.0315 in [2]; -0.0958 in assay [3]; 0.235 in [4]; 0.666 in [5]; 0.596 in assay [6]. In addition, the composite z-score in assay [7] was 1.19; in assay [9], 0.965; in assay [10], -0.069. Besides, the z-score in assay [8] is -0.804 (inactive).

As for `N#Cc1ccc(NN2C(C(O)c3c(F)cccc3Cl)C=CC3C(=O)N(c4ccccc4)C(=O)C32)cc1` (stereo not given), the composite z-score in [1] turned out to be 0.394; in assay [2], 0.187; in assay [3], 0.199; in assay [4], 0.63; in [5], 1.69; in assay [6], 1.97. Besides, the composite z-score in [7] is 0.456; in assay [9], 1.18; in assay [10], 0.0053. Also, the z-score in assay [8] is -1.14 (inactive).

As to `O=C1[C@H]2C=C(Br)[C@H](C[C@@H]2OCCCCO)[C@@]12CO2`, the composite z-score is -0.441 in [1]; -0.199 in assay [2]; -0.116 in assay [3]; 0.0593 in [4]; 0.0769 in assay [5]; -0.434 in [6]. The composite z-score in [7] is -0.0036; in assay [9], -0.241; in assay [10] it was -0.0237. Further, the z-score in assay [8] is -0.636 (inactive).

`CN1C(=O)C2C=CC(C(O)Cc3ccccc3)N(Nc3ccccc3)C2C1=O` (stereo not given): the composite z-score in assay [1] was 0.0217; in [2], -0.576; in assay [3], -0.116; in [4] it was 0.294; in [5] it was 1.21; in assay [6], 1.38. The composite z-score in assay [7] is 1.13; in [9], 0.0791; in assay [10], -0.236. Further, the z-score in assay [8] is 0.84 (inactive).
